# Experimental data: PubChem BioAssay AID1672 (Johns Hopkins Ion Channel Center, 2009)
# Screen size: about 310,000 compounds; about 2,600 (0.84%) were called active. The entries come from a sample that favours actives as a whole. Values without a mark were called inactive.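 Rule for the calls: active = fluorescence ratio B-score at or below minus 3 SD of library scores, with starting-brightness B-score within 2 SD (cut at about -4.2 in these data); inactive = the rest.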
# Biological target: Inward rectifier potassium channel 2 (Mus musculus) (UniProt P35561)
# Sequence (P35561 whole entry, looked up): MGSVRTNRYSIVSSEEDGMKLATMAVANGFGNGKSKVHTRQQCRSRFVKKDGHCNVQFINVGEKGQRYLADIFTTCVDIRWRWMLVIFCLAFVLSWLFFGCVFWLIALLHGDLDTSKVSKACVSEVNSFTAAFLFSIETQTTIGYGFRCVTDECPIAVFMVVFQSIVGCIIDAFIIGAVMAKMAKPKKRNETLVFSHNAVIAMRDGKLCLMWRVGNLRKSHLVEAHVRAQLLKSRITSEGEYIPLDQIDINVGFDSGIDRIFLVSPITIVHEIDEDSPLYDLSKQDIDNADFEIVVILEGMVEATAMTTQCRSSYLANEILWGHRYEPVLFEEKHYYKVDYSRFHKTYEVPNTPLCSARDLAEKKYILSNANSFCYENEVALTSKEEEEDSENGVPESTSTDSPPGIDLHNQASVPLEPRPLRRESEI
# Test: blocks the mouse Kir2.1 inward-rectifier potassium channel (AID 1672);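 note: channel flux triggered by added potassium and thallium sulfate stimulus; B-score of peak minus minimum fluorescence over baseline after thallium stimulus; more negative B-score means stronger Kir2.1 block with less thallium influx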
# Details: HEK293-Kir2.1, FluxOR thallium flux fluorescence; at 10 µM; active compounds read low
row,Compound,B-score
1,CC1(C)NC(=O)N(CCOc2cccc(Oc3ccccc3)c2)C1=O,-4.68 (active)
2,COc1ccc(/C=C/CN2CCCC(C(=O)c3cc(F)ccc3F)C2)cc1 (centres undefined),-4.21 (active)
3,Cc1ccc2nc(SCC(=O)N3CCN(c4ccccc4)CC3)nc(=O)n2c1,-0.66
4,C=CCNC(=O)COc1coc(CN2CCN(Cc3ccccc3)CC2)cc1=O,0.45
5,COc1ccc(CCNC2=C(Cl)C(=O)N(Cc3ccccc3)C2=O)cc1OC,-1.89
6,COc1ccc2c(c1)C(C)=CC(C)(C)N2C(=O)CNCc1ccc2c(c1)OCO2,-6.62 (active)
7,CCOC(=O)c1cc(NC(=O)c2cccnc2)ccn1,0.04
8,COc1cc(/C=N/O)cc(Br)c1OCc1cccc(Cl)c1,-0.84
9,CCCC(=O)N1CCc2[nH]c3ccccc3c2C1,0.74
10,CCN(CC(=O)Nc1cc(Cl)ccc1C)C(=O)CSCc1ccc(C)cc1,-4.45 (active)
11,CC1CCN(C(=O)COC(=O)c2cc(S(=O)(=O)N3CCOCC3)ccc2Cl)CC1,-1.43
12,CC(=O)NC(C)c1nc2ccccc2n1Cc1ccccc1F (centres undefined),-2.56
13,CCOC(=O)c1c(NC(=O)CSc2nnc(C)c(=O)[nH]2)sc2c1CCC2,1.75
14,CCOc1ccc(C(C)=O)cc1COC(=O)CNC(=O)c1cccs1,-0.97
15,O=C(NCCC1CCCCN1S(=O)(=O)c1ccc(Cl)cc1)C(=O)NCc1ccco1 (centres undefined),0.39
16,Cc1cc(C)cc(NC(=O)COc2coc(CN3CCN(c4ccccc4)CC3)cc2=O)c1,0
17,CN1c2ccccc2-c2nc3ccccc3n2C1c1ccco1 (centres undefined),-4.99 (active)
18,CC1(C)CC[C@]2(C(=O)O)CC[C@]3(C)C(=CCC4[C@@]5(C)CC[C@H](O)C(C)(C)C5[C@H](O)C[C@]43C)[C@@H]2C1 (some centres undefined),-0.05
19,CCn1c(=N)n(CC(=O)c2cccc(OC)c2)c2ccccc21,-0.01
20,O=C(Nc1ccc(-c2cscn2)cc1)C1CCCN(Cc2ccc(CO)o2)C1 (centres undefined),-0.77
21,Cc1ccc(C)c(CN2CCC(CNC(=O)Nc3ccc(C)c(F)c3)CC2)c1,-0.54
22,CCCC(C(=O)OCCN(CC)CC)(c1ccccc1)c1ccccc1,-5.06 (active)
23,COc1ccc(CCNCc2c(-c3ccccc3)n(C)c3ccccc23)cc1,-10.9 (active)
24,Cn1c(CO)cnc1SCc1ccccc1,0.48

row,Compound,B-score
1,COc1cccc(CNCCc2c[nH]c3ccccc23)c1OCc1ccccc1F,-12 (active)
2,O=C(CSc1nc(=O)n2ccccc2n1)Nc1ccc2c(c1)OCCO2,0.08
3,CCCCC(=O)NCc1ccc(F)cc1,0.15
4,Cc1csc(NC(=O)c2ccc(C)s2)n1,0.01
5,Cc1ccc(NC(=S)N(CCCN2CCC(C)CC2)Cc2ccco2)cc1,-0.74
6,Clc1c(OCCCn2ccnc2)ccc2ccccc12,-7.14 (active)
7,CCOc1ccccc1OCC(=O)Nc1ccccc1C(=O)NC1CC1,-2.1
8,Cc1ccc(-c2nn(-c3ccccc3)cc2/C=C2\SC(=S)N(CCCCCC(=O)O)C2=O)o1,-6 (active)
9,COc1ccc(N2CCN(C(=O)COC(=O)c3cccc(S(=O)(=O)Nc4ccccc4OC)c3)CC2)cc1,0.61
10,CCCCn1c(N)c(N(Cc2ccccc2OC)C(=O)COc2cc(C)ccc2Cl)c(=O)[nH]c1=O,0.8
11,Cc1ccc2nc(Nc3ccccc3)cc(C)c2c1,1.96
12,Cc1ccc(C(=O)C(C)OC(=O)Cc2n[nH]c(=O)c3ccccc23)cc1C (centres undefined),-0.94
13,CC(OC(=O)CCCc1c[nH]c2ccccc12)C(=O)Nc1ccc(S(N)(=O)=O)cc1 (centres undefined),-0.01
14,Cc1ccc(OCCCn2c(=O)oc3ccccc32)cc1,-1.92
15,CC(C)(c1ccccc1)c1ccc(OCCN2CCCC2)cc1,-6.84 (active)
16,Clc1ccc(-c2cc(-c3ccccn3)on2)c(Cl)c1,0.99
17,O=S(=O)(O)Oc1c[nH]c2ccccc12,0.01
18,COc1ccc(F)cc1S(=O)(=O)NCC(c1ccc2c(c1)OCO2)N1CCN(C)CC1 (centres undefined),-0.39
19,O=C(O)CN1CCN(C(c2ccccc2)c2ccccc2)CC1,0.58
20,CCOC(=O)c1c(C)[nH]c(C)c1S(=O)(=O)NCCCc1ccco1,-4.22 (active)
21,CC(O)C(NS(=O)(=O)c1ccc(Cl)cc1)C(=O)OCc1cc([N+](=O)[O-])cc2c1OCOC2 (centres undefined),-0.06
22,CCCCCCn1c(CN2CCCCC2)nc2c1c(=O)n(C)c(=O)n2C,-1.63
23,CCC(C)N(C(=O)COC(=O)c1nc(Cl)ccc1Cl)C1CCS(=O)(=O)C1 (centres undefined),-0.16
24,CCOC(=O)c1c(C)oc2cc(Sc3ccccc3)c(O)c(O)c12,1.87

row,Compound,B-score
1,N#CCCN(C(=O)COC(=O)C1CCN(c2ccc(C(F)(F)F)cn2)CC1)c1ccc(F)cc1,0.96
2,Cc1ccc(NC(=O)CN(C)Cc2ccc(F)cc2)c([N+](=O)[O-])c1,-0.89
3,Cc1ccc(S(=O)(=O)c2ccc(Oc3ccccc3)cc2)cc1,1.97
4,O=c1[nH]c(/C=C/c2cccc(Br)c2)nc2ccccc12,0.39
5,CC(C)c1ccc(S(=O)(=O)N2CCN(C(=O)CN3C(=O)NC(C)(c4ccccc4)C3=O)CC2)cc1 (centres undefined),-0.17
6,CC(C)(C)NCc1cc(Br)ccc1OC1CCCC1,-4.79 (active)
7,COC(=O)c1c(-c2ccsc2)oc2ccc(-c3cc(OC)c(OC)c(OC)c3)cc12,0.77
8,O=C(CSc1nnc(-c2cccs2)n1Cc1ccco1)c1ccc2c(c1)OCO2,-4.78 (active)
9,CC1CN(S(=O)(=O)c2ccccc2)C(C)CN1S(=O)(=O)c1ccccc1 (centres undefined),-1.27
10,CN(Cc1c(F)cccc1Cl)C(=O)CNC(=O)c1ccc2c(c1)OCO2,0.45
11,O=C(Cc1cccc2ccccc12)NCCC1=CCCCC1,-1.35
12,O=S(=O)(ON(c1ccccc1)S(=O)(=O)c1ccccc1)c1ccccc1,-1.37
13,CC(C)CN(C(=O)COC(=O)c1ccc2ccccc2c1)c1c(N)n(Cc2ccccc2)c(=O)[nH]c1=O,1.03
14,C=CCc1cc(C)ccc1OCCCn1ccnc1,0.46
15,Cc1ccc(C(=O)NNC(=O)C(C)Oc2ccc3ccccc3c2)o1 (centres undefined),0.32
16,O=C(/C=C/c1ccc(Cl)cc1Cl)c1cccnc1,-4.49 (active)
17,Cc1ccc(NC(=O)CSc2nc(=O)n(CCN(C)C)c3c2CCCC3)c(C)c1,-0.41
18,Cc1ccc2[nH]cc(CCNC(=O)C3CCCCC3)c2c1,0.62
19,COc1ccc(C(C#N)(CC(=O)O)c2cnccn2)cc1OC (centres undefined),-2.49
20,CC12CCC(=O)N1C(C(=O)NCCN1C(=O)S/C(=C\c3ccccc3F)C1=O)CS2 (centres undefined),1.85
21,O=C(CSc1nnc(-c2cnccn2)n1Cc1ccco1)c1ccc(Cl)c(Cl)c1,0.04
22,CCCc1cc(=O)[nH]c(SCC(=O)c2cc(C)n(CCC)c2C)n1,-6.83 (active)
23,Cc1nc2ccc(C(=O)N(C)CC3CCCN(CCc4ccc(Cl)cc4)C3)cc2[nH]1 (centres undefined),-1.32
24,COc1cc(CNCc2cccs2)cc(Br)c1OC,-1.78

row,Compound,B-score
1,CCCCCCCCCCOC(=O)Cn1c(COc2ccc(C)cc2)[n+](C)c2ccccc21,-17.5 (active)
2,O=C(c1cc(-c2ccco2)nc2ccccc12)N(Cc1nnc(-c2ccc(Cl)cc2)o1)C1CC1,-1.19
3,O=C(CCNC(=O)Cn1ccc2ccccc2c1=O)NCCC1=CCCCC1,-0.38
4,OCc1ccc(-c2ccccc2)c(-c2ccccc2)c1,-1.83
5,CCCC(=O)C1CCN(Cc2ccccc2)CC1,-3.46
6,COc1ccc(C(CNCC(=O)Nc2ccccc2F)N(C)C)cc1 (centres undefined),-0.53
7,CC(C)c1ccc(N2CCN(C(=O)c3ccccc3NC(=O)/C=C(\C(=O)O)c3ccccc3)CC2)cc1,-8.79 (active)
8,Cc1ccc(NC(=O)c2cnc(SCC(=O)NCC3CCCO3)n(C)c2=O)cc1 (centres undefined),0.42
9,N=C(N)SCc1cccc2ccccc12,-3.09
10,O=C(Cc1ccc(S(=O)(=O)N2CCOCC2)s1)NCCOc1ccccc1F,-0.88
11,Cc1ccc(-c2nn(-c3ccccc3)cc2C(=O)NCCCN2CCCC2=O)cc1,-0.8
12,COc1ccc(-c2n[nH]c(C)c2-c2ccccc2OC)c(O)c1,-2.01
13,CCOc1ccccc1-c1nc(CN2CCC(C(=O)N3CCOCC3)CC2)c(C)o1,0.57
14,CCCCOc1ccc(CSC(=N)N)cc1[N+](=O)[O-],-5.22 (active)
15,Cc1ccc(OCc2nc3ccccc3n2C)cc1,-0.43
16,Cc1ccc(C(=O)NC2CCCC(C)C2C)cc1S(=O)(=O)N1CCCCC1 (centres undefined),-1.83
17,COc1ccccc1OCCCCCCN1CCN(C)CC1,1
18,CC(C)COc1ccc(C(=O)OCC(=O)NCCC2=CCCCC2)cc1,-0.32
19,Cc1ccc(C)c(-c2nnc(NC(=O)CS(=O)(=O)c3ccccc3)o2)c1,1.4
20,COc1ccccc1CN1CCN(C(c2ccccc2)c2ccccc2)CC1,-0.07
21,CC(C)CN(C(=O)Cn1c(=O)cnc2ccccc21)C1CCS(=O)(=O)C1 (centres undefined),-2.2
22,CC1=C/C(=N\OS(=O)(=O)c2ccccc2)C=CC1=O,-8.49 (active)
